This is part of a sample that, as a whole, favours compounds with a hit. Of some 79,000 tested, about 15% had one in any assay. A number with no mark means an inactive call. Activity calls are given as the source filed them. Rule as the data show it: active = growth inhibition above about 70%; inactive = the rest.
Columns and labels:
[1] = NCI Yeast Anticancer Drug Screen. Data for the rad50 strain (AID 155);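 also: 0% = growth of vehicle-only cultures of the same strain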; settings: S. cerevisiae rad50 strain growth inhibition, active compounds read high
Procedure, shortened: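 Yeast carrying a defined DNA repair defect were exposed to test compounds, and growth was compared with vehicle-treated controls to give percent inhibition.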

[2] = NCI Yeast Anticancer Drug Screen. Data for the mec2-1 strain (AID 157); settings: S. cerevisiae mec2-1 strain, active compounds read high
Procedure, shortened: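 Yeast mec2-1 mutant treated with compound. Readout: growth inhibition vs vehicle controls.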

[3] = NCI Yeast Anticancer Drug Screen. Data for the sgs1 mgt1 strain (AID 161);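 also: 0% = growth of cultures given vehicle only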; settings: S. cerevisiae sgs1 mgt1 strain, active compounds read high
Procedure, shortened: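 Test agents were incubated with a DNA-repair-mutant yeast strain. Growth was then read and compared against vehicle-treated controls.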

[4] = NCI Yeast Anticancer Drug Screen. Data for the cln2 rad14 strain (AID 165);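 also: 0% = growth equal to vehicle treated cultures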; settings: S. cerevisiae cln2 rad14 strain, active compounds read high
Procedure, shortened: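 cln2 rad14 yeast strain; compound exposure; growth inhibition read vs vehicle controls.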

[5] = NCI Yeast Anticancer Drug Screen. Data for the bub3 strain (AID 167); settings: S. cerevisiae bub3 mutant strain, active compounds read high
Procedure, shortened: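 Compounds were applied to a genetically altered yeast strain carrying a cell-cycle control defect. Growth inhibition was scored against vehicle-treated controls.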

[6] = NCI Yeast Anticancer Drug Screen. Data for the mlh1 rad18 strain (AID 175); settings: S. cerevisiae mlh1 rad18 strain growth inhibition, active compounds read high
Procedure, shortened: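 Yeast w/ defined DNA-repair lesions; compound exposure; growth vs vehicle controls → % inhibition.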

[7] = at 5.0 µM (retest, dose inferred, filed as 0.5)
[8] = at 50.0 µM (retest, dose inferred, filed as 5.0)

## CCC(N)C(O)C(C)C (stereo not given)
[1]; [7]
  growth inhibition: -1%
[1]; [8]
  growth inhibition: 10%
[1]; at 50.0 µM
  growth inhibition: 71.7% (active)
[2]; [7]
  growth inhibition: -1%
[2]; [8]
  growth inhibition: 1%
[2]; at 50.0 µM
  growth inhibition: 2.6%
[3]; [7]
  growth inhibition: -3%
[3]; [8]
  growth inhibition: 2%
[3]; at 50.0 µM
  growth inhibition: 14.3%
[4]; [7]
  growth inhibition: -2%
[4]; [8]
  growth inhibition: -2%
[4]; at 50.0 µM
  growth inhibition: -10.6%
[5]; [7]
  growth inhibition: 3%
[5]; [8]
  growth inhibition: 17%
[5]; at 50.0 µM
  growth inhibition: 13.2%
[6]; [7]
  growth inhibition: -1%
[6]; [8]
  growth inhibition: 3%
[6]; at 50.0 µM
  growth inhibition: 10.6%

## CC1OC(OP(=O)(OCc2ccccc2)OCc2ccccc2)C(OC(=O)c2ccccc2)C(OC(=O)c2ccccc2)C1I (stereo not given)
[1]; [7]
  growth inhibition: 50%
[1]; [8]
  growth inhibition: 93% (active)
[1]; at 50.0 µM
  growth inhibition: 86.1% (active)
[2]; [7]
  growth inhibition: 33%
[2]; [8]
  growth inhibition: 95% (active)
[2]; at 50.0 µM
  growth inhibition: 90.6% (active)
[3]; [7]
  growth inhibition: 37%
[3]; [8]
  growth inhibition: 96% (active)
[3]; at 50.0 µM
  growth inhibition: 90.1% (active)
[4]; [7]
  growth inhibition: 29%
[4]; [8]
  growth inhibition: 95% (active)
[4]; at 50.0 µM
  growth inhibition: 88.5% (active)
[5]; [7]
  growth inhibition: 30%
[5]; [8]
  growth inhibition: 77% (active)
[5]; at 50.0 µM
  growth inhibition: 88.9% (active)
[6]; [7]
  growth inhibition: 55%
[6]; [8]
  growth inhibition: 93% (active)
[6]; at 50.0 µM
  growth inhibition: 85% (active)

## S=c1n(-c2ccc(Cl)cc2)c2nc3ccccc3nc(/c2=N\Nc2cc(Cl)ccc2Cl)n1-c1ccc(Br)cc1
[1]; [7]
  growth inhibition: 2%
[1]; [8]
  growth inhibition: 16%
[1]; at 50.0 µM
  growth inhibition: 50.3%
[2]; [7]
  growth inhibition: -9%
[2]; [8]
  growth inhibition: -12%
[2]; at 50.0 µM
  growth inhibition: 84.5% (active)
[3]; [7]
  growth inhibition: 0%
[3]; [8]
  growth inhibition: 9%
[3]; at 50.0 µM
  growth inhibition: 78% (active)
[4]; [7]
  growth inhibition: -6%
[4]; [8]
  growth inhibition: -24%
[4]; at 50.0 µM
  growth inhibition: 76% (active)
[5]; [7]
  growth inhibition: -6%
[5]; [8]
  growth inhibition: 15%
[5]; at 50.0 µM
  growth inhibition: 85.1% (active)
[6]; [7]
  growth inhibition: 1%
[6]; [8]
  growth inhibition: 4%
[6]; at 50.0 µM
  growth inhibition: 68%

## Cc1ccccc1NC(=O)CSC(N)=O
[1]; [7]
  growth inhibition: 2%
[1]; [8]
  growth inhibition: 26%
[1]; at 50.0 µM
  growth inhibition: 82.1% (active)
[2]; [7]
  growth inhibition: -1%
[2]; [8]
  growth inhibition: 34%
[2]; at 50.0 µM
  growth inhibition: 60.4%
[3]; [7]
  growth inhibition: 1%
[3]; [8]
  growth inhibition: 36%
[3]; at 50.0 µM
  growth inhibition: 91.8% (active)
[4]; [7]
  growth inhibition: 5%
[4]; [8]
  growth inhibition: 6%
[4]; at 50.0 µM
  growth inhibition: 55%
[5]; [7]
  growth inhibition: 1%
[5]; [8]
  growth inhibition: 66%
[5]; at 50.0 µM
  growth inhibition: 87.3% (active)
[6]; [7]
  growth inhibition: 0%
[6]; [8]
  growth inhibition: 29%
[6]; at 50.0 µM
  growth inhibition: 83% (active)

## Cc1ccc(S(=O)(=O)OC(COC(=O)c2ccc([N+](=O)[O-])cc2)C2OC(C)(C)OC2C(SCc2ccccc2)SCc2ccccc2)cc1 (stereo not given)
[1]; [7]
  growth inhibition: 4%
[1]; [8]
  growth inhibition: 10%
[1]; at 50.0 µM
  growth inhibition: 96.8% (active)
[2]; [7]
  growth inhibition: 5%
[2]; [8]
  growth inhibition: 1%
[2]; at 50.0 µM
  growth inhibition: 86.5% (active)
[3]; [7]
  growth inhibition: -1%
[3]; [8]
  growth inhibition: 5%
[3]; at 50.0 µM
  growth inhibition: 95.5% (active)
[4]; [7]
  growth inhibition: 2%
[4]; [8]
  growth inhibition: 8%
[4]; at 50.0 µM
  growth inhibition: 39.2%
[5]; [7]
  growth inhibition: 17%
[5]; [8]
  growth inhibition: 23%
[5]; at 50.0 µM
  growth inhibition: 89% (active)
[6]; [7]
  growth inhibition: 6%
[6]; [8]
  growth inhibition: -2%
[6]; at 50.0 µM
  growth inhibition: 93.7% (active)

## CC1(C)CCC2(C(=O)O)CCC3(C)C(=CCC4C5(C)CC(O)C(O)C(C)(C(=O)O)C5CCC43C)C2C1 (stereo not given)
[1]; [7]
  growth inhibition: 99% (active)
[1]; [8]
  growth inhibition: 99% (active)
[1]; at 50.0 µM
  growth inhibition: 91.9% (active)
[2]; [7]
  growth inhibition: 99% (active)
[2]; [8]
  growth inhibition: 99% (active)
[2]; at 50.0 µM
  growth inhibition: 94.6% (active)
[3]; [7]
  growth inhibition: 99% (active)
[3]; [8]
  growth inhibition: 99% (active)
[3]; at 50.0 µM
  growth inhibition: 93.2% (active)
[4]; [7]
  growth inhibition: 99% (active)
[4]; [8]
  growth inhibition: 99% (active)
[4]; at 50.0 µM
  growth inhibition: 92.5% (active)
[5]; [7]
  growth inhibition: 99% (active)
[5]; [8]
  growth inhibition: 99% (active)
[5]; at 50.0 µM
  growth inhibition: 92.4% (active)
[6]; [7]
  growth inhibition: 99% (active)
[6]; [8]
  growth inhibition: 99% (active)
[6]; at 50.0 µM
  growth inhibition: 91.9% (active)

## CSC(=S)NN=C1CCCC1
[1]; [7]
  growth inhibition: 66%
[1]; [8]
  growth inhibition: 97% (active)
[1]; at 50.0 µM
  growth inhibition: 87.5% (active)
[2]; [7]
  growth inhibition: 57%
[2]; [8]
  growth inhibition: 98% (active)
[2]; at 50.0 µM
  growth inhibition: 83.7% (active)
[3]; [7]
  growth inhibition: 61%
[3]; [8]
  growth inhibition: 97% (active)
[3]; at 50.0 µM
  growth inhibition: 89.9% (active)
[4]; [7]
  growth inhibition: 49%
[4]; [8]
  growth inhibition: 98% (active)
[4]; at 50.0 µM
  growth inhibition: 57.8%
[5]; [7]
  growth inhibition: 78% (active)
[5]; [8]
  growth inhibition: 98% (active)
[5]; at 50.0 µM
  growth inhibition: 94.8% (active)
[6]; [7]
  growth inhibition: 58%
[6]; [8]
  growth inhibition: 97% (active)
[6]; at 50.0 µM
  growth inhibition: 89.5% (active)

## O=c1cccccc1[O-].O=c1cccccc1[O-].O=c1cccccc1[O-].[La+3]
[1]; [7]
  growth inhibition: 87% (active)
[1]; [8]
  growth inhibition: 87% (active)
[1]; at 50.0 µM
  growth inhibition: 90.8% (active)
[2]; [7]
  growth inhibition: 52%
[2]; [8]
  growth inhibition: 52%
[2]; at 50.0 µM
  growth inhibition: 91.8% (active)
[3]; [7]
  growth inhibition: 92% (active)
[3]; [8]
  growth inhibition: 92% (active)
[3]; at 50.0 µM
  growth inhibition: 87.5% (active)
[4]; [7]
  growth inhibition: 59%
[4]; [8]
  growth inhibition: 59%
[4]; at 50.0 µM
  growth inhibition: 89.8% (active)
[5]; [7]
  growth inhibition: 26%
[5]; [8]
  growth inhibition: 26%
[5]; at 50.0 µM
  growth inhibition: 90.7% (active)
[6]; [7]
  growth inhibition: 74% (active)
[6]; [8]
  growth inhibition: 74% (active)
[6]; at 50.0 µM
  growth inhibition: 88.6% (active)

## N#CC(C(=O)C(=O)Nc1ccc(Cl)cc1)c1c(Cl)cccc1Cl (stereo not given)
[1]; [7]
  growth inhibition: 12%
[1]; [8]
  growth inhibition: 1%
[1]; at 50.0 µM
  growth inhibition: 56.2%
[2]; [7]
  growth inhibition: 7%
[2]; [8]
  growth inhibition: 11%
[2]; at 50.0 µM
  growth inhibition: 7.5%
[3]; [7]
  growth inhibition: 24%
[3]; [8]
  growth inhibition: 8%
[3]; at 50.0 µM
  growth inhibition: 28.8%
[4]; [7]
  growth inhibition: 18%
[4]; [8]
  growth inhibition: 10%
[4]; at 50.0 µM
  growth inhibition: -22.4%
[5]; [7]
  growth inhibition: 27%
[5]; [8]
  growth inhibition: 6%
[5]; at 50.0 µM
  growth inhibition: 8.2%
[6]; [7]
  growth inhibition: 14%
[6]; [8]
  growth inhibition: 3%
[6]; at 50.0 µM
  growth inhibition: 24.9%

## CCCCCCCCCCCCOC(=O)C[N+]1(C)CCCCC1
[1]; [7]
  growth inhibition: 92% (active)
[1]; [8]
  growth inhibition: 99% (active)
[1]; at 50.0 µM
  growth inhibition: 43.5%
[2]; [7]
  growth inhibition: 93% (active)
[2]; [8]
  growth inhibition: 99% (active)
[2]; at 50.0 µM
  growth inhibition: 99.8% (active)
[3]; [7]
  growth inhibition: 99% (active)
[3]; [8]
  growth inhibition: 99% (active)
[3]; at 50.0 µM
  growth inhibition: 39.4%
[4]; [7]
  growth inhibition: 67%
[4]; [8]
  growth inhibition: 99% (active)
[4]; at 50.0 µM
  growth inhibition: 98.5% (active)
[5]; [7]
  growth inhibition: 99% (active)
[5]; [8]
  growth inhibition: 99% (active)
[5]; at 50.0 µM
  growth inhibition: 99.7% (active)
[6]; [7]
  growth inhibition: 33%
[6]; [8]
  growth inhibition: 99% (active)
[6]; at 50.0 µM
  growth inhibition: 99.5% (active)
